Bioassay records from PubChem.
S aureus helic: blocks Staphylococcus aureus DNA helicase | hit rate 0.05% among 120,000 | inhibition, % (no concentration beside the values) | purified S. aureus helicase, fluorescence unwinding assay; in the data active = inhibition above about 25%, passing the limit was not always enough
HCMV NEC inh: disrupts HCMV UL50-UL53 complex binding; HTRF UL50-UL53 interaction, normalized percent inhibition; hit rate 0.15% among 190,000; inhibition, % (no concentration beside the values); in the data active = inhibition above about 27%, passing the limit was not always enough
Sa growth inh: blocks Staphylococcus aureus growth. S. aureus RN4220 growth, OD600, 20 h, 42 °C; active compounds read low. relative growth, % (no concentration beside the values). hit rate 0.53% among 170,000;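 active = relative growth at most 50% at the other temperature and 20+ points below 30 °C, or under 10% at both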
Numbers stand for hits; n = inactive; x = no result given. The sample as a whole holds a higher share of hits than the screen did.

SMILES | S aureus helic | HCMV NEC inh | Sa growth inh
C=CCNc1nc(C(=O)OCC(=O)N2CCN(c3ccc(OC)cc3)CC2)cs1 | n | n | n
OC[C@H]1OC([S-])[C@H](O)[C@@H](O)[C@@H]1O.[Au+] (stereo partly specified) | x | 58 | n
Cc1ccc(C(=O)O)cc1-n1c(C)ccc1-c1ccccc1 | x | n | n
CN(C)Cc1ccc2ccc3cccc4ccc1c2c34 | 50.0 | n | n
CCc1nnc(NC(=O)c2nc(S(=O)(=O)Cc3cccc(C)c3)ncc2Cl)s1 | x | n | n
O=C1C=C(c2ccccc2)C(=O)c2ccccc21 | x | n | 3.8
CCOC(=O)c1nc(Nc2cc(OCC)ccc2OCC)c2c(C)noc2n1 | x | n | x
CC(C)c1ccc(NC(=S)Nc2cccc(C(F)(F)F)c2)cc1 | x | n | -2.1
CCc1cc(C(Nc2cc(C)ccn2)c2ccc3c(c2)OCO3)c(NC(=O)c2ccccc2)s1 (stereo unspecified) | x | n | x
NC(=O)N/N=C/c1ccc([N+](=O)[O-])o1 | x | n | 2.5
Cc1ccc(C)c(N2CCN(C(=O)c3nc4cc(C)c(C)cc4n(C)c3=O)CC2)c1 | x | n | x
Nc1ccc(Oc2ccc3c(c2)C(=O)N(Cc2cccnc2)C3=O)cc1 | n | n | n
N=C(N)SCc1cn(-c2ccccc2)nc1-c1ccc(Br)cc1 | n | n | 1.1
CC(C)(CNC(=O)Cc1ccsc1)N1CCOCC1 | n | n | n
CO/N=C(\C(=O)O)c1csc(N)n1 | n | n | n
N#Cc1c(N)nc(SCC(=O)c2ccccc2)c(C#N)c1-c1ccc(O)cc1 | x | 29.6 | x
COC(=S)Nc1cccc(C(F)(F)F)c1 | x | n | n
O=C(CSc1nc(-c2ccccc2F)nc2cc(=O)[nH]n12)Nc1cccc(C(F)(F)F)c1 | x | x | 2.8
CC(C)(C)NC(=S)Nc1cccc(C(F)(F)F)c1 | n | n | 0.1
COc1ccc(CC(=O)Nc2cccc(-c3nc4cccnc4s3)c2)cc1OC | x | n | x
CCOc1cc(C=C2C(=O)NC(=S)NC2=O)ccc1OCc1ccccc1Cl | x | n | x
CC1(C)C=C(O)C(C2(O)C(=O)c3ccccc3C2=O)C(=O)C1 (stereo unspecified) | n | n | n
CN(Cc1ccccc1)C(=O)C1CCN(S(=O)(=O)c2ccc3c(c2)NC(=O)CS3)CC1 | x | n | x
O=C1CCCC2=C1C1(O)C(=O)c3ccccc3C1(O)O2 (stereo unspecified) | n | 78 | n
CCNC(=O)c1ccccc1Sc1ccccc1CO | x | n | n
SMILES | S aureus helic | HCMV NEC inh | Sa growth inh
Cc1cc(=O)oc2c(C)c3occc(=O)c3cc12 | x | n | x
CCOc1cc(/C=C2/C(=O)N(c3ccccc3)N=C2C)ccc1OS(=O)(=O)c1ccccc1[N+](=O)[O-] | x | n | x
Cc1oc2c(c1C(=O)NCCC(C)C)C(=O)c1ccccc1C2=O | n | x | n
O=C(CSc1ncnc2c1oc1ccccc12)NCc1ccccc1 | n | n | x
O=c1[nH]sc2ccccc12 | n | n | -1.8
COc1cc2nc(N(C)C)nc(N)c2cc1OC | 44 | n | n
COC(=O)C1CCN(S(=O)(=O)c2cc(N3C(=O)CCS3(=O)=O)ccc2OC)CC1 | x | n | x
O=C(Nc1ccc(F)cc1)C(Sc1nnc(C2CC2)o1)c1ccccc1 (stereo unspecified) | n | n | n
COc1ccc(S(=O)(=O)N2CCN(C(=O)c3nsc4ccc(C)cc34)CC2)cc1Cl | x | n | x
Cc1cccc(CS(=O)(=O)c2ncc(Cl)c(C(=O)Nc3nnc(C(C)C)s3)n2)c1 | x | n | 5.0
CS(=O)c1sc(Br)c2c1C(=O)CC(C)(C)C2 (stereo unspecified) | x | n | n
Cc1ccc(C2=NC3(CCN(C(=O)C4CCCC4)CC3)NC2=O)cc1C | n | n | n
O=C1c2ccccc2C(=O)c2c1ncn2Cc1ccccc1 | n | n | n
Cc1ccc(Cl)cc1N1CCN(CCNC(=O)CCCn2sc3ccccc3c2=O)CC1 | n | n | n
Cc1cc(C(=O)O)ccc1-n1c(C)ccc1C | n | 34 | n
O=C(CSc1nnc(-c2cc3ccccc3[nH]2)n1-c1ccccc1)N1CCNC1=O | n | n | n
O=c1[nH]nc(SCc2ccc(Cl)cc2Cl)c(=O)[nH]1 | n | n | n
CS(=O)(=O)Nc1ccc(N2CCN(C(c3ccccc3)c3ccccc3)CC2)cc1C(=O)O | x | n | x
CC(CCc1ccccc1)NC(=O)COc1nc2ccccc2nc1N1CCOCC1 (stereo unspecified) | n | n | n
CC(C)Nc1ccc(Nc2ccnc3cc4ccccc4cc23)cc1 | 67 | x | -1.9
Cc1ccc(NC(=O)CS(=O)CC(=O)Nc2ccc(N3CCOCC3)cc2)cc1Cl (stereo unspecified) | n | n | n
COc1ccc(-c2cc(C(=O)Oc3ccc(C)c(C)c3)no2)cc1 | x | n | x
CC1=CC(=O)c2ccccc2C1=O | x | n | n
N#Cc1ccc(CONC(=O)C23CC4CC(CC(C4)C2)C3)cc1 | n | n | n
Cc1ccc(C)n1-c1ccc(C(=O)O)cc1O | n | 56 | n
SMILES | S aureus helic | HCMV NEC inh | Sa growth inh
C=CCNc1oc(-c2ccc(F)cc2)nc1S(=O)(=O)c1ccccc1 | x | n | x
COc1cccc(NC(=O)C2CCCN(S(=O)(=O)c3cc(-c4noc(C)n4)sc3C)C2)c1 (stereo unspecified) | x | n | x
O=C1NC(=O)C(=Cc2cc(Br)ccc2OCc2ccccc2)C(=O)N1 | x | 89 | x
O=c1c2c(-c3cccs3)csc2[nH]c(=S)n1-c1ccccc1 | n | n | n
O=C(NCCc1ccccc1)c1ccc(CS(=O)Cc2cccc(Cl)c2)o1 (stereo unspecified) | n | n | n
COC(=O)CNC(c1ccccc1)c1cc(Br)ccc1NC(=O)CCN1CCOCC1 (stereo unspecified) | n | x | 21
CCOC(=O)c1sc(-c2ccc(F)cc2)cc1N | n | n | 48
Cc1oc2c(c1C(=O)NCCCn1ccnc1)C(=O)c1ccccc1C2=O | n | x | -0.8
O=C(CCC1CCCC1)N1CCC(c2nc(-c3ccc(F)cc3)no2)CC1 | x | n | x
CCn1c(SCC(=O)Nc2ccc3[nH]c(=O)[nH]c3c2)nnc1-c1cccs1 | n | n | n
CCCCOC(=O)c1cccc(NC(=O)c2cc3ccccc3o2)c1 | x | 138 | n
COC(=O)c1ccc2c(=O)[nH]c(COC(=O)c3ccc4c(c3)OCO4)nc2c1 | n | n | n
Cc1ccc(C)c(OCCCC(=O)Nc2ccc(N3CCOCC3)cc2)c1 | n | 92 | n
CCCNC(=O)c1ccc(Nc2cc(-c3cccc(C)c3)ncn2)cc1 | x | n | x
N#Cc1c(N)nc(SCC(=O)c2ccc(Br)cc2)c(C#N)c1-c1ccc(O)cc1 | x | n | x
O=C(Nc1ccc2ccccc2c1)c1ccco1 | x | n | n
COC(=O)c1ccc2c(=O)[nH]c(COC(=O)CNC(=O)c3cccs3)nc2c1 | 32 | n | n
Oc1cc2c(cc1C(Nc1ccccn1)c1ccc3c(c1)OCO3)OCO2 (stereo unspecified) | n | n | 0.6
Cc1ccc(S(=O)(=O)/N=C2/C=C(Sc3ncn[nH]3)C(=O)c3ccccc32)cc1 | n | n | 2.1
Cc1ccnc(SCC(=O)/C=C2\N(C)c3ccccc3C2(C)C)n1 | n | n | n
c1ccc2cc3c(Nc4ccc(N5CCOCC5)cc4)ccnc3cc2c1 | n | x | n
Cc1cc(C(=O)COC(=O)/C=C/c2cccs2)c(C)n1C1CC1 | n | n | n
O=C(CSc1nc(-c2cccc(Cl)c2)nc2cc(=O)[nH]n12)Nc1ccccc1 | x | x | n
